This is part of a sample that, as a whole, favours compounds with a hit. Of some 83,000 tested, about 20% had one in any assay.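 Values shown are percent growth following 48 h exposure of cells in 96-well plates to a single concentration of compound; below 10 was considered active.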 Unmarked numbers belong to inactive results. The source made the active and inactive calls.

The test system of one test is SK-MEL-2 melanoma. In words: NCI-60 one-dose screen, 48 h (100 = growth as untreated, 0 = no growth, -100 = all killed). Conditions: 10 µM unless noted.
`CC(=O)Nc1nc(C(=O)N2N=C(C)/C(=C/c3cccs3)C2=O)cs1`: the growth is 98.4%.
The same measure, in the same setting: for `CN1C(=O)[C@H]2c3c1cccc3[C@@]13NC(=O)O[C@H]1[C@H](CCC3(C)C)C2(C)C` the value was 92.8%; for `CC(=O)C1CCC(C)=CC1=O` (stereo not drawn), 94.3%; for `COc1cccc(-n2cc(-c3nc(Cl)c4ccccc4n3)nn2)c1`, 89.5%.
Still for that read-out and setting: for `Nc1c(C(=O)Nc2cccc(Cl)c2Cl)sc2nc3c(cc12)C(=O)CCC3` the value was 38%.
Take `COc1cc(/C=C2\CCCC3=C2NC(C)=NC3c2cc(OC)c(OC)c(OC)c2)cc(OC)c1OC` (stereo not drawn): the growth was 26.6%.
On the same count and under the same terms, then `O=c1[nH]c(-c2cn(-c3ccc(Cl)cc3)nn2)nc2ccccc12`, with 77.2%; and `CC/C(=C(\c1ccc(O)cc1)c1ccc(OCCN(C)CCN(C)C(=O)CCC(=O)c2c(C)[nH]c(/C=C3\N=C(c4ccc[nH]4)C=C3OC)c2C)cc1)c1ccccc1`, with 96.8%; and `Cc1cc(Nc2nc(-c3ccncc3)nc3ccccc23)n[nH]1`, with 57.6%.
As for `COc1cc(C2C=C(C)N=C3SC=CN32)cc(OC)c1OC` (stereo not drawn), the growth is 115%.
In the case of `COC1=CC(c2ccc[nH]2)=N/C1=C\c1[nH]c(C)c(C(=O)CCC(=O)Oc2ccc3c(c2)CCC2C3CC[C@]3(C)[C@@H](O)CC[C@@H]23)c1C` (stereo partly drawn), the growth was 1.42% (active).
On the same count and under the same terms, for `Cc1ccc(Cn2c(-c3nonc3N)nc3ccccc32)cc1` the value was 78.2%; for `O=C(Nc1ccccc1)OCC1OCOC(COC(=O)Nc2ccccc2)C1OC(=O)Nc1ccccc1` (stereo not drawn), 109%.
For the compound `CC1=CNNc2c3ncnc-3ncn21`, the growth is 111%.
`CCN(CC)c1cc(/C=C/c2ccc(OC)c(OC)c2)nc2cc(F)c(F)cc12`: the growth is -58.2% (active).
Still for that read-out and setting: then `CCCCCCCCCCCCOB(OCCCCCCCCCCCC)OCCCCCCCCCCCC`, with 108%; and `c1ccn2nnnc2c1`, with 104%.
The same measure, in the same setting: for `Nc1c(C(=O)Nc2c(Cl)cccc2Cl)sc2nc3c(cc12)CCCCC3` the value was 62.8%; for `COc1ccc(-n2c(C)cc(-c3ccccc3)c2C)cc1`, 40%.
On the same count and under the same terms, then `COc1cc2c(cc1OC)C1(C)N(CC2)C(=O)OC1(C)C` (stereo not drawn), with 120%; and `COc1ccc(/C=C/c2nc(N3CCOCC3)c3nc(Cl)c(Cl)cc3n2)cc1OC`, with 99.1%; and `Cc1cccc(NC(=O)c2sc3nc4c(cc3c2N)CCCC4)c1`, with 54.9%.
Turning to `O=C(/C=C/c1ccccc1)n1c(-c2ccc(Cl)cc2)nc2ccccc21`, the growth is -36% (active).
Still for that read-out and setting: then `COc1cc(Cn2c(-c3nonc3N)nc3ccccc32)ccc1C`, with 20.5%; and `Clc1ccc(-c2nc(-c3ccco3)cn3ccnc23)cc1`, with 100%.
Still for that read-out and setting: for `Oc1ccc(N=Cc2ccccc2)cc1` the value was 94%.
On the same count and under the same terms, then `CCCCCc1c(C)[nH]c(/C=c2\[nH]/c(=C3/C=c4ccccc4=N3)cc2OC)c1C`, with -73.9% (active); and `COc1cc2nc(Cl)nc(NCCO)c2cc1OC`, with 125%; and `CCC1CCc2nc3sc(C(=O)Nc4ccccc4C)c(N)c3cc2C1` (stereo not drawn), with 21.9%.
Consider `Cc1cc(Nc2nc(C(=O)Nc3ccccc3)nc3ccccc23)n[nH]1`, for which the growth is 45.3%.
The same measure, in the same setting: for `c1ccc2nc(-c3ccc4ccccc4n3)ccc2c1` the value was 88%.
Still for that read-out and setting: for `Clc1nc2ccccc2nc1CI` the value was 64.3%; for `Cc1cccc(NC(=O)c2sc3nc4c(cc3c2N)CCC4)c1C`, 26.3%; for `Clc1cccc(Cl)c1Cn1c(-c2cncs2)nc2ccccc21`, 73.3%.
On the same count and under the same terms, for `Clc1ccc(/C=C/c2nc(N3CCOCC3)c3nc(Cl)c(Cl)cc3n2)cc1` the value was 110%.
Turning to `Cc1cc(Nc2nc(-c3ccc(F)cc3)nc3ccccc23)n[nH]1`, the growth is 27.7%.
Still for that read-out and setting: for `COC(=O)[C@H]1[C@H](OC)[C@@H](OC(=O)/C=C/c2ccncc2)CC2CN3CCc4c([nH]c5cc(OC)ccc45)[C@@H]3C[C@@H]21` (stereo partly drawn) the value was 103%; for `CN(C)c1ncc(-c2ccc(C(F)(F)F)cc2)c(NC2CCCCCC2)n1`, 56.6%; for `CC(=O)Nc1ccc(S(=O)(=O)N2C(=O)CCC2C(=O)Nc2ccccc2)cc1` (stereo not drawn), 43.9%.

The subject of another test is SN12C renal. Described as above. Conditions: 10 µM unless noted.
Consider `CC(=O)Nc1nc(C(=O)N2N=C(C)/C(=C/c3cccs3)C2=O)cs1`, for which the growth is 110%.
Same read-out and setting: for `CN1C(=O)[C@H]2c3c1cccc3[C@@]13NC(=O)O[C@H]1[C@H](CCC3(C)C)C2(C)C` the value was 93.3%; for `CC(=O)C1CCC(C)=CC1=O` (stereo not drawn), 99%.
For the compound `COc1cccc(-n2cc(-c3nc(Cl)c4ccccc4n3)nn2)c1`, the growth was 95.2%.
On to `Nc1c(C(=O)Nc2cccc(Cl)c2Cl)sc2nc3c(cc12)C(=O)CCC3`, for which the growth was 86.8%.
Still for that read-out and setting: then `COc1cc(/C=C2\CCCC3=C2NC(C)=NC3c2cc(OC)c(OC)c(OC)c2)cc(OC)c1OC` (stereo not drawn), with 10.8%.
Still for that read-out and setting: for `O=c1[nH]c(-c2cn(-c3ccc(Cl)cc3)nn2)nc2ccccc12` the value was 71.9%; for `CC/C(=C(\c1ccc(O)cc1)c1ccc(OCCN(C)CCN(C)C(=O)CCC(=O)c2c(C)[nH]c(/C=C3\N=C(c4ccc[nH]4)C=C3OC)c2C)cc1)c1ccccc1`, 91.8%; for `Cc1cc(Nc2nc(-c3ccncc3)nc3ccccc23)n[nH]1`, 61.6%.
The same measure, in the same setting: for `COc1cc(C2C=C(C)N=C3SC=CN32)cc(OC)c1OC` (stereo not drawn) the value was 105%.
As to `COC1=CC(c2ccc[nH]2)=N/C1=C\c1[nH]c(C)c(C(=O)CCC(=O)Oc2ccc3c(c2)CCC2C3CC[C@]3(C)[C@@H](O)CC[C@@H]23)c1C` (stereo partly drawn), the growth is 17.3%.
The same measure, in the same setting: then `Cc1ccc(Cn2c(-c3nonc3N)nc3ccccc32)cc1`, with 96.3%.
Same read-out and setting: then `O=C(Nc1ccccc1)OCC1OCOC(COC(=O)Nc2ccccc2)C1OC(=O)Nc1ccccc1` (stereo not drawn), with 77.3%.
With `CC1=CNNc2c3ncnc-3ncn21`, the growth is 105%.
Still for that read-out and setting: for `CCN(CC)c1cc(/C=C/c2ccc(OC)c(OC)c2)nc2cc(F)c(F)cc12` the value was 57%; for `CCCCCCCCCCCCOB(OCCCCCCCCCCCC)OCCCCCCCCCCCC`, 95.8%; for `c1ccn2nnnc2c1`, 92.7%.
In the case of `Nc1c(C(=O)Nc2c(Cl)cccc2Cl)sc2nc3c(cc12)CCCCC3`, the growth was 61.7%.
Still for that read-out and setting: then `COc1ccc(-n2c(C)cc(-c3ccccc3)c2C)cc1`, with 50.5%; and `COc1cc2c(cc1OC)C1(C)N(CC2)C(=O)OC1(C)C` (stereo not drawn), with 101%; and `COc1ccc(/C=C/c2nc(N3CCOCC3)c3nc(Cl)c(Cl)cc3n2)cc1OC`, with 98.3%.
The same measure, in the same setting: for `Cc1cccc(NC(=O)c2sc3nc4c(cc3c2N)CCCC4)c1` the value was 51.8%; for `O=C(/C=C/c1ccccc1)n1c(-c2ccc(Cl)cc2)nc2ccccc21`, -48.5% (active); for `COc1cc(Cn2c(-c3nonc3N)nc3ccccc32)ccc1C`, 36%.
Still for that read-out and setting: then `Clc1ccc(-c2nc(-c3ccco3)cn3ccnc23)cc1`, with 65.7%.
Turning to `Oc1ccc(N=Cc2ccccc2)cc1`, the growth is 96.5%.
Still for that read-out and setting: for `CCCCCc1c(C)[nH]c(/C=c2\[nH]/c(=C3/C=c4ccccc4=N3)cc2OC)c1C` the value was -51.4% (active); for `COc1cc2nc(Cl)nc(NCCO)c2cc1OC`, 104%.
As to `CCC1CCc2nc3sc(C(=O)Nc4ccccc4C)c(N)c3cc2C1` (stereo not drawn), the growth is 58%.
On the same count and under the same terms, for `Cc1cc(Nc2nc(C(=O)Nc3ccccc3)nc3ccccc23)n[nH]1` the value was 63%; for `c1ccc2nc(-c3ccc4ccccc4n3)ccc2c1`, 95.9%; for `Clc1nc2ccccc2nc1CI`, 54.3%.
Still for that read-out and setting: then `Cc1cccc(NC(=O)c2sc3nc4c(cc3c2N)CCC4)c1C`, with 41.2%.
On the same count and under the same terms, then `Clc1cccc(Cl)c1Cn1c(-c2cncs2)nc2ccccc21`, with 81.6%; and `Clc1ccc(/C=C/c2nc(N3CCOCC3)c3nc(Cl)c(Cl)cc3n2)cc1`, with 94.1%.
For the compound `Cc1cc(Nc2nc(-c3ccc(F)cc3)nc3ccccc23)n[nH]1`, the growth was 61.6%.
On the same count and under the same terms, then `COC(=O)[C@H]1[C@H](OC)[C@@H](OC(=O)/C=C/c2ccncc2)CC2CN3CCc4c([nH]c5cc(OC)ccc45)[C@@H]3C[C@@H]21` (stereo partly drawn), with 70.2%; and `CN(C)c1ncc(-c2ccc(C(F)(F)F)cc2)c(NC2CCCCCC2)n1`, with 45.9%; and `CC(=O)Nc1ccc(S(=O)(=O)N2C(=O)CCC2C(=O)Nc2ccccc2)cc1` (stereo not drawn), with 40.4%.

The values are drawn from PubChem BioAssay (NCI).
